From the supplement of paper PMC11732987, “Enantioselective OTUD7B fragment discovery through chemoproteomics screening and high-throughput optimisation” (Communications Chemistry, 2025)

What was measured:
Assay in all cases: log2 ratio of Biotin-Ahx-Ub-VS probe labelling (fragment/DMSO); higher = less target engagement (more negative = stronger competition), active = hit call of the paper (q ≤ 0.05, log2 ratio ≤ -1)
Details in all cases: compound concentration: 200 uM; treatment time: 3 h
USP34 = USP34 (UniProt Q70CQ2)
Sequence of USP34 (Q70CQ2 whole entry, the tested form may be a part): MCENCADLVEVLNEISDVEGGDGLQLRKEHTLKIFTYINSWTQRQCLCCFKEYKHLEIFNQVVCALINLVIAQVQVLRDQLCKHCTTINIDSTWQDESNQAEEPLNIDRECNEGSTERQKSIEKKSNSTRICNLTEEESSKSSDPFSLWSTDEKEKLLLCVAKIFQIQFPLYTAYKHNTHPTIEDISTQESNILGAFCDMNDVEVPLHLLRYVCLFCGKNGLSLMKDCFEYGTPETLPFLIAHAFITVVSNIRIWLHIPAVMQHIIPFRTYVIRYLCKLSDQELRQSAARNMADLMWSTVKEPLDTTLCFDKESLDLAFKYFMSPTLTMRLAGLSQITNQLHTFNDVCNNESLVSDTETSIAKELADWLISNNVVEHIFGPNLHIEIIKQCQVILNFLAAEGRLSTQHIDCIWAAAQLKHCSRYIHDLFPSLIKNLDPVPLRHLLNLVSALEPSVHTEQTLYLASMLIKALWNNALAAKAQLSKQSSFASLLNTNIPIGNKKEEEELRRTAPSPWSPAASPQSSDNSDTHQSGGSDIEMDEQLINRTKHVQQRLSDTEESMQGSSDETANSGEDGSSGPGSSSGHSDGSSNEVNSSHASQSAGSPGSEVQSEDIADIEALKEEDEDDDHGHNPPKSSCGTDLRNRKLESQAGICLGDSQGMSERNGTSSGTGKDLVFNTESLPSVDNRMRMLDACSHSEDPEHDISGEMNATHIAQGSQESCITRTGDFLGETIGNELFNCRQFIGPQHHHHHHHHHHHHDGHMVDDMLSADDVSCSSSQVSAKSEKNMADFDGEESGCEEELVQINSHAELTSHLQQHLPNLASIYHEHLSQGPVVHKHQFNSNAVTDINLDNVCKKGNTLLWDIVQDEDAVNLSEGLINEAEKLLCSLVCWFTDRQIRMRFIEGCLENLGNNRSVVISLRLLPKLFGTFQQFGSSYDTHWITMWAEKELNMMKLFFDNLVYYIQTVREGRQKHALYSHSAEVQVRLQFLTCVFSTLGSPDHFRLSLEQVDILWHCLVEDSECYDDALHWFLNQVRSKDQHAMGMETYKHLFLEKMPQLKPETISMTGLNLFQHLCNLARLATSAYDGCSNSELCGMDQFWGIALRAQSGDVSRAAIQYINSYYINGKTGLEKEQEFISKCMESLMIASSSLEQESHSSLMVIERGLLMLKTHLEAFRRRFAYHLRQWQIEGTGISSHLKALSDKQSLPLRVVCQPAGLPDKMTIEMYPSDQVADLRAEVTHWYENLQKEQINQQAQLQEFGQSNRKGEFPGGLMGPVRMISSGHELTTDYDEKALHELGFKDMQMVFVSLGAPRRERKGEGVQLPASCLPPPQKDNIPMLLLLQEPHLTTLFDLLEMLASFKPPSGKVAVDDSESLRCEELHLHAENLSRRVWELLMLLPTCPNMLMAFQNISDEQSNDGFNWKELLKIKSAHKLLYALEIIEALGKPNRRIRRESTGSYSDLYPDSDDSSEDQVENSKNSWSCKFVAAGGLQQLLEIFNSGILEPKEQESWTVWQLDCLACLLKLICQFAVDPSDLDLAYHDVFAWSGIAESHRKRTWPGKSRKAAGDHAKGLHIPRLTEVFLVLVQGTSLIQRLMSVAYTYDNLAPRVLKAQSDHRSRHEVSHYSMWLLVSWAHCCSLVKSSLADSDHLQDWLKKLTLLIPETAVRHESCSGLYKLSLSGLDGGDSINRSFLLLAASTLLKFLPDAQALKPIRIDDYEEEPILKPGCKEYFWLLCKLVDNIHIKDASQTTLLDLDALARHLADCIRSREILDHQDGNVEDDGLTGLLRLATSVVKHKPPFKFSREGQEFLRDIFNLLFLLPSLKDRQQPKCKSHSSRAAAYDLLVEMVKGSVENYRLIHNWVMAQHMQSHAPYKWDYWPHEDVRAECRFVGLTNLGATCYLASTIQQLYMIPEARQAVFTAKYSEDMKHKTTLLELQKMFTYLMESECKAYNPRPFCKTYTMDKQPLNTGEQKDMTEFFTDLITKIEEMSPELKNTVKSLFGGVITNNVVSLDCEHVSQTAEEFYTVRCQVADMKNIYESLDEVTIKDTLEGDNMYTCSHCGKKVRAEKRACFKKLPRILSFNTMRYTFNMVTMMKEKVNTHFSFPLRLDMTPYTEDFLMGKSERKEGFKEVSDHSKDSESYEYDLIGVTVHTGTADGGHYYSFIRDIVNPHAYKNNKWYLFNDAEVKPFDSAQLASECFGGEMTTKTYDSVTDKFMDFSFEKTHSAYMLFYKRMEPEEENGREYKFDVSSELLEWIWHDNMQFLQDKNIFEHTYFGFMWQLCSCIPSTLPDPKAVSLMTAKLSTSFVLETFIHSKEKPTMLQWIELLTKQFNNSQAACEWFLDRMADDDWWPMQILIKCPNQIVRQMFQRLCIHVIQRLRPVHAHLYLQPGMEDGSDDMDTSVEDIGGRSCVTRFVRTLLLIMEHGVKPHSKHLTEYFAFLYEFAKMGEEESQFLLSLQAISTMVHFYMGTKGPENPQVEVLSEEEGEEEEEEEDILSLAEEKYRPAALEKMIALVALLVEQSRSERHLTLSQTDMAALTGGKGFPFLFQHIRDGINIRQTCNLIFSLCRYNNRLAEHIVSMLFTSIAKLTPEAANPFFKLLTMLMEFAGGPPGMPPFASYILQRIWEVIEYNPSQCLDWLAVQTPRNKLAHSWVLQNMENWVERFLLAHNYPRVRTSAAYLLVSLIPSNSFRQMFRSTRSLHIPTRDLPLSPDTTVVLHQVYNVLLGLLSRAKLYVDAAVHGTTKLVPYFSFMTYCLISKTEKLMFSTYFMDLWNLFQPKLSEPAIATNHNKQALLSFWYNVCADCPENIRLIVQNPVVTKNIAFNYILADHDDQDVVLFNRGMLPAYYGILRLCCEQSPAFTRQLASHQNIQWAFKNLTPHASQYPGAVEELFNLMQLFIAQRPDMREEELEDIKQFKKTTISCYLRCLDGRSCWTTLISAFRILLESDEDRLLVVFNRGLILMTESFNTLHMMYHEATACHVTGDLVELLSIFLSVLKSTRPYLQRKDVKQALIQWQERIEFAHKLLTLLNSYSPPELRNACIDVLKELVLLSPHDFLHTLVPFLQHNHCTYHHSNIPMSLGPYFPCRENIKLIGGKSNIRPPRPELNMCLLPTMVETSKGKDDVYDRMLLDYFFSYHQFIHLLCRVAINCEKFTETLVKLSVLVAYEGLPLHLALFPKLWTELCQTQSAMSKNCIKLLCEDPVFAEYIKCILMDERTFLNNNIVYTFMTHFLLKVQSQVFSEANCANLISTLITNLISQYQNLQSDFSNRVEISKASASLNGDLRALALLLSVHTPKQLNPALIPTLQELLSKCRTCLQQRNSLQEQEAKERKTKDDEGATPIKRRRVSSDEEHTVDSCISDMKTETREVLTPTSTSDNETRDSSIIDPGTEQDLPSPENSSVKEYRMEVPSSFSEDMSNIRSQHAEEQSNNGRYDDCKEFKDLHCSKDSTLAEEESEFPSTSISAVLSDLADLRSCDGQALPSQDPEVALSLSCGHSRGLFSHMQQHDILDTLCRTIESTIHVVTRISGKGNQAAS
Method in brief: (§1)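 HEK293T lysate, 495 µg per sample in Tris/CHAPS/IGEPAL buffer with protease inhibitors, was treated in triplicate with fragment at 200 µM or vehicle for 3 h and then with Biotin-Ahx-Ub-VS at 0.5 µM final for 1 h. Labelled DUBs were NeutrAvidin-enriched, digested with LysC and trypsin, and run by diaPASEF LC-MS/MS. Spectronaut label-free quantities were global-median-normalised, and values are average log2 fragment/vehicle ratios by unpaired t-test on proteins with ≥2 unique peptides.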

USP36 = target: T1, USP36 (UniProt Q9P275)
T1 sequence (whole entry): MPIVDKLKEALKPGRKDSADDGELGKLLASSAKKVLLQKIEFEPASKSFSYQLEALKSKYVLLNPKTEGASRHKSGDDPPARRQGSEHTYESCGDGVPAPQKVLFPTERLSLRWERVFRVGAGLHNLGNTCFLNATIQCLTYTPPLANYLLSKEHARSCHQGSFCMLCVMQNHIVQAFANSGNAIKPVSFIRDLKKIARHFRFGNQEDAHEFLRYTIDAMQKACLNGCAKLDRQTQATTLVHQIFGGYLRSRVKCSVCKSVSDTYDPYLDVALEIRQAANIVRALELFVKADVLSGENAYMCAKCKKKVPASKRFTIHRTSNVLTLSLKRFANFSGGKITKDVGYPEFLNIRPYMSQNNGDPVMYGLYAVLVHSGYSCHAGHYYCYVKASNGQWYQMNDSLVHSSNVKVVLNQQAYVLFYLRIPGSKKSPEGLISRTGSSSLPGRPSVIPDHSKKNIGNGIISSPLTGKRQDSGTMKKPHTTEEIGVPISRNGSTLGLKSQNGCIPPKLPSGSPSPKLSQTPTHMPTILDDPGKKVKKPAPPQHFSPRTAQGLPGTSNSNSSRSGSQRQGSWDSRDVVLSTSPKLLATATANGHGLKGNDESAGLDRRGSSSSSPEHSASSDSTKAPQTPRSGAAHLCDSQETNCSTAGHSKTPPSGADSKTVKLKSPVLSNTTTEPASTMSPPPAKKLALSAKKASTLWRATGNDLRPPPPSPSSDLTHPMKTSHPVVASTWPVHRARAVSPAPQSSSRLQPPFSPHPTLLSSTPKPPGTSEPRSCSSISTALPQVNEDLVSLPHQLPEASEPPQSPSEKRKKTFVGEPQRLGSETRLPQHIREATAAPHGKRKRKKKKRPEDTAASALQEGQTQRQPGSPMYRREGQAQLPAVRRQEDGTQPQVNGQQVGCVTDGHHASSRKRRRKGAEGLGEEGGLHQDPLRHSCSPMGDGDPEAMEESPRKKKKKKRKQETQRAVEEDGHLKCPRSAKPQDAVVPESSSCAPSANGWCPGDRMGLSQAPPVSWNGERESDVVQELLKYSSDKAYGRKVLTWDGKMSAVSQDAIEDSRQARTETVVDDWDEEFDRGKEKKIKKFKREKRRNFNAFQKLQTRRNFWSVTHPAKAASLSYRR
Method in brief: as §1

USP38 = target: T2, USP38 (UniProt Q8NB14)
T2 sequence (whole entry): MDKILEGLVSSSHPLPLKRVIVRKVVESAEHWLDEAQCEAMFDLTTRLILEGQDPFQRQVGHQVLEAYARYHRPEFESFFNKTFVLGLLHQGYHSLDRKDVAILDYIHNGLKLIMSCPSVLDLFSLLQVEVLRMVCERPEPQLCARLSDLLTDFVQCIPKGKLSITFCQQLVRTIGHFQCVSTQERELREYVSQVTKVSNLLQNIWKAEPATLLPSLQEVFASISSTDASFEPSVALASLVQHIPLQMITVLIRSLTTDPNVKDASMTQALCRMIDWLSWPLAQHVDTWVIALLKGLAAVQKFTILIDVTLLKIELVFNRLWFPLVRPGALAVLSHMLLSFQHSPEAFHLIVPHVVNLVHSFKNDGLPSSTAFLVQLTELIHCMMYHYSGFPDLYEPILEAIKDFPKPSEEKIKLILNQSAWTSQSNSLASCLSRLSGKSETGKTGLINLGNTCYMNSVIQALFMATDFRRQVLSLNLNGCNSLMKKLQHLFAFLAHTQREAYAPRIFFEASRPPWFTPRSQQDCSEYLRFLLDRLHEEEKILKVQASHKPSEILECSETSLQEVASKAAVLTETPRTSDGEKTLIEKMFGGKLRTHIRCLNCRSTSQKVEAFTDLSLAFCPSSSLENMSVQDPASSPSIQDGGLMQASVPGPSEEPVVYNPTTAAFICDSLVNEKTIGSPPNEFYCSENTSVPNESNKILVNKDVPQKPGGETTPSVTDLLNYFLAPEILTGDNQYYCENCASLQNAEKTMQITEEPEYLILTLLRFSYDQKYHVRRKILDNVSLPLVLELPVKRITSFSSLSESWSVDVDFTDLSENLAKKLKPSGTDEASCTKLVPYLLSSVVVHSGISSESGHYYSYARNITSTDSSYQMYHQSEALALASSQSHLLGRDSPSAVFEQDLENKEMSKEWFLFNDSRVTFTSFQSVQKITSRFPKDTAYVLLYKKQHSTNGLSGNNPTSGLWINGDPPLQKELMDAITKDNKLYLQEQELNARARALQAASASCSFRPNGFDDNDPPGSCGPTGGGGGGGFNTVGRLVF
Method in brief: as §1

USP39 = target: T3, USP39 (UniProt Q53GS9)
T3 sequence (whole entry): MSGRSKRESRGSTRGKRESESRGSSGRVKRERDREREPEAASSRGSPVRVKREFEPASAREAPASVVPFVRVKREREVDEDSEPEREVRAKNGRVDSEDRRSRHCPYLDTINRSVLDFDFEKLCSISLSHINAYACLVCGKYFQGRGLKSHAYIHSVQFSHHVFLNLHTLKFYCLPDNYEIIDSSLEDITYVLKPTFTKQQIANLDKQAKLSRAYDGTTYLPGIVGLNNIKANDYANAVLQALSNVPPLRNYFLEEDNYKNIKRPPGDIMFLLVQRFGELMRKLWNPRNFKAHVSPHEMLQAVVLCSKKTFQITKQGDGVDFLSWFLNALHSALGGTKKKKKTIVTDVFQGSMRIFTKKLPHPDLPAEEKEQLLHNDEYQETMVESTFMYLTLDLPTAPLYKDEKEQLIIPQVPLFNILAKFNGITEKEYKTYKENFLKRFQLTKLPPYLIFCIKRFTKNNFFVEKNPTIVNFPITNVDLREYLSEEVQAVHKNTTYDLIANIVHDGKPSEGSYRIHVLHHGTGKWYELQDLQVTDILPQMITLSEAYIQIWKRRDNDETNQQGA
Method in brief: as §1

USP4 = target: T4, USP4 (UniProt Q13107)
T4 sequence (whole entry): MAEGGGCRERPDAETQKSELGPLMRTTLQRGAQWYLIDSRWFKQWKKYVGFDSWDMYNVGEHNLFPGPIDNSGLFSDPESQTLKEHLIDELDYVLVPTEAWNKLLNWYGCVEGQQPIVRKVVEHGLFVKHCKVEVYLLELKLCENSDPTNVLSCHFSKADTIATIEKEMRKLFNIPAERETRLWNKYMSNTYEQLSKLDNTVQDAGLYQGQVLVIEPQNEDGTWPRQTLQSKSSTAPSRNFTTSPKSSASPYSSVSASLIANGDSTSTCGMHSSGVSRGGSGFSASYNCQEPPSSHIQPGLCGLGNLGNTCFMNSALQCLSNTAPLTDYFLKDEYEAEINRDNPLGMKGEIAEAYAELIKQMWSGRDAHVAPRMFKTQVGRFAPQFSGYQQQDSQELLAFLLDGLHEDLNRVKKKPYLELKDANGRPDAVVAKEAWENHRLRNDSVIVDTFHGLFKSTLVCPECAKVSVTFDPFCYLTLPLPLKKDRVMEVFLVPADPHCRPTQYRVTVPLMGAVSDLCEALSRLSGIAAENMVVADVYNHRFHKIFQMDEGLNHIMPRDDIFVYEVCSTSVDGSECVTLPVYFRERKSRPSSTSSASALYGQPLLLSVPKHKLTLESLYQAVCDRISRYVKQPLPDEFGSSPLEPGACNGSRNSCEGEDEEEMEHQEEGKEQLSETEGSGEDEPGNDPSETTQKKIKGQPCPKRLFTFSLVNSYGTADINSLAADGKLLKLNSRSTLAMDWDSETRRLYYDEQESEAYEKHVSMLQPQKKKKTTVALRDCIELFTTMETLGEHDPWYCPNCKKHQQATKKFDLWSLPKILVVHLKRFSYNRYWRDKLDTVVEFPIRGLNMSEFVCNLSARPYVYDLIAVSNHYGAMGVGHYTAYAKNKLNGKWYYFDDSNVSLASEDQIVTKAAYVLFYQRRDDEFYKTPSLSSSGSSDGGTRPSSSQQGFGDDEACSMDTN
Method in brief: as §1

Measured: log2 ratio of Biotin-Ahx-Ub-VS probe labelling

C[C@H]1CN(C(=O)CCl)CCN1C(=O)c1cnn(C)c1.Cl
inactive: USP34 -0.052 | USP36 -0.171 | USP38 -0.0453 | USP39 0.0473 | USP4 -0.115
